Among the data in PubChem BioAssay (Tox21) are Potency and outcome values, retold here.

SMILES strings stand for the structures. Where “and” joins values, the source holds several entries; their conditions need not be identical. Identical values can stand only once. Records with an inconclusive call do not appear. Some structures have more than one record in an assay (separate samples or runs), and their calls can disagree. Calls of active or inactive are those of the source. Unless noted, calls come from the whole dose curve; as a rule, active = well fitted curve in the direction sought with a large enough effect in the repeat runs; inconclusive = weak or mixed curves; inactive = no such curve, though single readings can be large; an effect the other way counts as inactive or inconclusive.

Assay [1] is described as follows: qHTS assay to identify aromatase inhibitors - cell viability counter screen (AID 743084).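 Note: cells stimulated with testosterone during compound exposure; nearly all actives have a fitted effect of over 55% in size.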 Note: potency is the fitted concentration of half-maximal effect. For orientation: qHTS replaces the single test concentration by a dilution series.
Assay [2] addresses Aryl hydrocarbon receptor (Homo sapiens) (UniProt P35869). Kind of assay: qHTS assay to identify small molecule that activate the aryl hydrocarbon receptor (AhR) signaling pathway (AID 743085).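 Note: HG2L7.5c1 human HepG2 liver cells with stably integrated DRE-driven firefly reporter; series mostly up to about 70 µM; nearly all actives have a fitted effect of over 15% in size.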 The method in brief:
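Cell line HG2L7.5c1 (human hepatoma, 20× DRE-luc). Plated, 5 h 37C, compound/DMSO added, 24 h 37C. CellTiter-Fluor 30 min 37C → fluorescence; then ONE-Glo 30 min RT → luminescence.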

Assay [3] can be described thus: qHTS assay to identify small molecule that activate the aryl hydrocarbon receptor (AhR) signaling pathway - cell viability counter screen (AID 743086).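 Note: HepG2 liver cells carrying the AhR DRE luciferase reporter; series mostly up to about 70 µM; nearly all actives have a fitted effect of over 45% in size.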 Put shortly: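 HepG2-AhR-luc (HG2L7.5c1) cells, 4000/well, treated 24 h at 37 C with compound; viability measured as CellTiter-Fluor fluorescence after 30 min in the same wells as the luciferase read.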
Assay [4] has as its target Peroxisome proliferator-activated receptor gamma (Homo sapiens) (UniProt P37231). In words: qHTS assay to identify small molecule agonists of the peroxisome proliferator-activated receptor gamma (PPARg) signaling pathway (AID 743094; active = well fitted activation curve with a large enough effect in the signal ratio in the repeat runs, not every such curve was filed as active; the % refers to the signal ratio). Put shortly: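 Cell-based bla reporter, HEK293H background, PPARg-driven UAS. Pre-incubation 5 h, 37C, 5% CO2. Compound 17 h, 37C. Substrate 1 h RT; fluorescence.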

Assay [5] shares this target. Kind of assay: qHTS assay to identify small molecule antagonists of the peroxisome proliferator-activated receptor gamma (PPARg) signaling pathway (AID 743191; calls by dose curve; note: series mostly up to about 63 µM; nearly all actives have a fitted effect of over 30% in size). Put shortly:
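GeneBLAzer PPARg UAS-bla HEK293H cells, 5 h post-plating, exposed to compounds 17 h at 37C. LiveBLAzer B/G FRET substrate added for 1 h at room temperature; beta-lactamase reporter read by fluorescence intensity.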

A short description of assay [6]: qHTS assay to identify small molecule antagonists of the peroxisome proliferator-activated receptor gamma (PPARg) signaling pathway - cell viability counter screen (AID 743194). Note: nearly all actives have a fitted effect of over 55% in size. The method in brief: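 Cytotoxicity counter screen in PPARg-bla HEK293H cells, same wells as reporter assay. Compounds plus 50 nM rosiglitazone (final) for 17 h at 37 C, then viability read by CellTiter-Glo luminescence.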

Assay [7] in a line: qHTS assay for small molecule agonists of the antioxidant response element (ARE) signaling pathway (AID 743202; active = well fitted activation curve with a large enough effect in the signal ratio in the repeat runs, not every such curve was filed as active; the % refers to the signal ratio). The method in brief: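 HepG2 ARE-bla cells; 16 h treatment at 37 C; FRET-based beta-lactamase fluorescence read after 2 h substrate incubation at room temperature.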
Assay [8] in a line: qHTS assay for small molecule agonists of the antioxidant response element (ARE) signaling pathway - cell viability counter screen (AID 743203; calls by dose curve; note: nearly all actives have a fitted effect of over 55% in size; note: potency is the fitted concentration of half-maximal effect). The method in brief:
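Measured in the same wells as the beta-lactamase ARE reporter, this read-out is CellTiter-Glo luminescence from HepG2 ARE-bla cells given compounds for 16 hrs.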

Assay [9] is described as follows: qHTS assay for small molecule activators of the heat shock response signaling pathway - cell viability counter screen (AID 743209). Note: nearly all actives have a fitted effect of over 50% in size. Put shortly:
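Same-well multiplex: after 2.5 h room-temperature incubation with LiveBLAzer B/G substrate and fluorescence reading, CellTiter-Glo reagent was added to HSE-bla HeLa cells that had received compound for 5 h at 37 C; luminescence read after 30 min.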

A short description of assay [10]: qHTS assay for small molecule activators of the heat shock response signaling pathway (AID 743210; active = well fitted activation curve with a large enough effect in the signal ratio in the repeat runs, with a control signal flat, not every such curve was filed as active; the % refers to the signal ratio;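 note: HeLa cells with beta-lactamase reporter driven by heat shock elements; series mostly up to about 63 µM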). The method in brief:
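Following overnight attachment, HSE-bla HeLa cells received test compounds for 5 h at 37 C; beta-lactamase activity was then detected via FRET substrate fluorescence.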

A short description of assay [11]: qHTS assay to identify small molecule agonists of the peroxisome proliferator-activated receptor delta (PPARd) signaling pathway - cell viability counter screen (AID 743211). Note: nearly all actives have a fitted effect of over 55% in size. The method in brief: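 HEK293H PPARd-bla, 3000 cells/well; 5 h preincubation 37C/5% CO2; cpd in DMSO, 17 h 37C; B/G FRET substrate 2 h RT; CellTiter-Glo 30 min RT, luminescence.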
The target in assay [12] is Peroxisome proliferator-activated receptor delta (Homo sapiens) (UniProt Q03181). Kind of assay: qHTS assay to identify small molecule agonists of the peroxisome proliferator-activated receptor delta (PPARd) signaling pathway (AID 743212; calls by dose curve). Put shortly: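 Tox21 library screened in GeneBLAzer PPARd UAS-bla HEK293H cells. After compound treatment at 37 C, a FRET-based beta-lactamase substrate was applied for 2 h and fluorescence recorded.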

Assay [13] is described as follows: qHTS assay to identify small molecule antagonists of the peroxisome proliferator-activated receptor delta (PPARd) signaling pathway - cell viability counter screen (AID 743213). Note: nearly all actives have a fitted effect of over 50% in size. The method in brief:
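PPARd-bla HEK293H cells (3000/well) got compound plus 300 nM L165041 agonist for 17 h at 37 C. Viability in the same wells came from CellTiter-Glo luminescence after 30 min at room temperature.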

Assay [14] deals with Bile acid receptor (Homo sapiens) (UniProt Q96RI1). In words: qHTS assay to identify small molecule antagonists of the farnesoid-X-receptor (FXR) signaling pathway (AID 743217; active = well fitted inhibition curve with a large enough effect in the signal ratio in the repeat runs, not every such curve was filed as active; the % refers to the signal ratio). Put shortly: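 FRET fluorescence after 2 h room-temperature LiveBLAzer loading gives the readout. Prior step: FXR-bla HEK 293T cells, seeded and incubated 5 h, received test compounds plus 50 uM final CDCA for 16 h at 37 °C.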

The nature of assay [15]: qHTS assay to identify small molecule agonists of the farnesoid-X-receptor (FXR) signaling pathway - cell viability counter screen (AID 743218). Note: nearly all actives have a fitted effect of over 45% in size. The method in brief:
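Readout: CellTiter-Glo luminescence, 30 min RT, multiplexed after the FXR-bla FRET reading. HEK 293T FXR-UAS-bla cells received compound 5 h post-plating and were incubated 16 h at 37 C.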

Assay [16] addresses Bile acid receptor (Homo sapiens) (UniProt Q96RI1). Kind of assay: qHTS assay to identify small molecule agonists of the farnesoid-X-receptor (FXR) signaling pathway (AID 743220; active = well fitted activation curve with a large enough effect in the signal ratio in the repeat runs, not every such curve was filed as active; the % refers to the signal ratio). Put shortly: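 FXR-UAS-bla HEK 293T cells carrying a UAS-driven beta-lactamase reporter were plated for 5 h at 37C/5% CO2, then exposed to DMSO-dissolved Tox21 10K compounds for 16 h at 37C. A LiveBLAzer B/G FRET substrate was loaded for 2 h at room temperature before fluorescence reading.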

A short description of assay [17]: qHTS assay to identify small molecule antagonists of the farnesoid-X-receptor (FXR) signaling pathway - cell viability counter screen (AID 743221; active = well fitted cell-killing curve with a large enough effect in the repeat runs, not every such curve was filed as active; note: nearly all actives have a fitted effect of over 50% in size). The method in brief: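 Luminescence from CellTiter-Glo measures cytotoxicity in GeneBLAzer FXR-UAS-bla HEK 293T cells. Cells were exposed to compounds with 50 uM chenodeoxycholic acid (final) for 16 h at 37 C, in wells also used for the reporter readout.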

For assay [18], the target named is Vitamin D3 receptor (Homo sapiens) (UniProt P11473). Kind of assay: qHTS assay to identify small molecule agonists of the vitamin D receptor (VDR) signaling pathway (AID 743222; calls by dose curve). Put shortly:
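Following 4 h attachment at 37C, VDR-bla cells (2,000 per well) received DMSO-dissolved compounds or controls. After 16 h incubation, LiveBLAzer B/G FRET substrate was added and fluorescence read 2 h later at room temperature.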

Assay [19] shares this target. Kind of assay: qHTS assay to identify small molecule antagonists of the vitamin D receptor (VDR) signaling pathway (AID 743223; active = well fitted inhibition curve with a large enough effect in the signal ratio in the repeat runs, not every such curve was filed as active; the % refers to the signal ratio). The method in brief:
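Antagonist mode uses 1alpha,25-dihydroxyvitamin D3 at 3 nM final as stimulus. VDR-bla cells receive compounds in DMSO, incubate 16 h at 37C, then a beta-lactamase FRET substrate for 2 h at room temperature before fluorescence measurement.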

In assay [20] the target is Peroxisome proliferator-activated receptor delta (Homo sapiens) (UniProt Q03181). Kind of assay: qHTS assay to identify small molecule antagonists of the peroxisome proliferator-activated receptor delta (PPARd) signaling pathway (AID 743215; active = well fitted inhibition curve with a large enough effect in the signal ratio in the repeat runs, not every such curve was filed as active; the % refers to the signal ratio;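 note: cells stimulated with agonist L165041 at 300 nM final during compound exposure; series mostly up to about 62 µM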). Put shortly:
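Fluorescence from cleaved LiveBLAzer B/G FRET substrate (2 h, room temperature) reports PPARd-driven beta-lactamase in HEK293H UAS-bla cells. Cells had been treated 17 h at 37 C with compound plus 300 nM final L165041.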

Sequence of Vitamin D3 receptor (Homo sapiens) (P11473 whole entry, looked up): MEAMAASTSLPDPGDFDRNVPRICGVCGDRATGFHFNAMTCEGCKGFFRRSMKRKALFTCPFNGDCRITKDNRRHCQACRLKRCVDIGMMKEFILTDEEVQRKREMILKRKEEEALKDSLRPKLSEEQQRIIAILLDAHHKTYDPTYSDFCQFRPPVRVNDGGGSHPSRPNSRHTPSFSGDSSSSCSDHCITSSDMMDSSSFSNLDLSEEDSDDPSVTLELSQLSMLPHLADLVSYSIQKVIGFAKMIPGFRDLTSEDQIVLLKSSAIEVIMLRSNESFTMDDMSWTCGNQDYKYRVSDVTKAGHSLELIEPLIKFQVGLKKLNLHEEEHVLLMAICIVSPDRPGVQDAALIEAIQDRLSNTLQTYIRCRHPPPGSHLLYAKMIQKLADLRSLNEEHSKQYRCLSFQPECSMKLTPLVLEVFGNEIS
Sequence of Aryl hydrocarbon receptor (Homo sapiens) (P35869 whole entry, looked up): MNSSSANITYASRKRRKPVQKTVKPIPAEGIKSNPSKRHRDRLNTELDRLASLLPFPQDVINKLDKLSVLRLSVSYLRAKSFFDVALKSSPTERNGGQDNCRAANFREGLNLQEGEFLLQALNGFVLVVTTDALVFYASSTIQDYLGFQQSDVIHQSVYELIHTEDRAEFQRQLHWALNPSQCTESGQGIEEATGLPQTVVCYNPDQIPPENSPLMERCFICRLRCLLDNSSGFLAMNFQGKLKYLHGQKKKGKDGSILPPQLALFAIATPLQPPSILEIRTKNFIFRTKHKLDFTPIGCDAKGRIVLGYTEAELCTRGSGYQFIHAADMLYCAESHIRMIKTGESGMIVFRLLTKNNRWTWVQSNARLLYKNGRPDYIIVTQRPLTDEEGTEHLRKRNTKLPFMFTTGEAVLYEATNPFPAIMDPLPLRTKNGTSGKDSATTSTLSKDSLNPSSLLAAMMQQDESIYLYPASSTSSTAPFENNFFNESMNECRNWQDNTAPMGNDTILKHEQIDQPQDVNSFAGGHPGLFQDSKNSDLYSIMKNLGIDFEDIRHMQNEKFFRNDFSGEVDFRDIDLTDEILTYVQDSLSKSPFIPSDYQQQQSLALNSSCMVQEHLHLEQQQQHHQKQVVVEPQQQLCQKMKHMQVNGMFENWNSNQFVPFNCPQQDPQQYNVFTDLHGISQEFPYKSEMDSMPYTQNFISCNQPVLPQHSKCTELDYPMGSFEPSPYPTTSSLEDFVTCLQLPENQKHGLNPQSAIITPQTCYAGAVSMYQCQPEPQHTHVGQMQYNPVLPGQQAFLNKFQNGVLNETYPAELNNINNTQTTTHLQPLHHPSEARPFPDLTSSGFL
Sequence of Bile acid receptor (Homo sapiens) (Q96RI1 whole entry, looked up): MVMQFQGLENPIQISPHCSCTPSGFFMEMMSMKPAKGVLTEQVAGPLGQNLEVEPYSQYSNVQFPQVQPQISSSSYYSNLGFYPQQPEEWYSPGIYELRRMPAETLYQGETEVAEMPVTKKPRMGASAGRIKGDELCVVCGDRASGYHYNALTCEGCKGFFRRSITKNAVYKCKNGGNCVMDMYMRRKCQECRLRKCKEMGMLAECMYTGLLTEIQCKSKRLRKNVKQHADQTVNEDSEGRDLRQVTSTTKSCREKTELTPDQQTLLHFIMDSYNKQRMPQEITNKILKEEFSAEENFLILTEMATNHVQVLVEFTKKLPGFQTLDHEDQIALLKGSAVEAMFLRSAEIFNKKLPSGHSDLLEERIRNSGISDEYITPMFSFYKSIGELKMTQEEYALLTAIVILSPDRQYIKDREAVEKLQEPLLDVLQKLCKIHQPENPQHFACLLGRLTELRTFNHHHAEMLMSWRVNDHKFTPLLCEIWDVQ
Sequence of Peroxisome proliferator-activated receptor gamma (Homo sapiens) (P37231 whole entry, looked up): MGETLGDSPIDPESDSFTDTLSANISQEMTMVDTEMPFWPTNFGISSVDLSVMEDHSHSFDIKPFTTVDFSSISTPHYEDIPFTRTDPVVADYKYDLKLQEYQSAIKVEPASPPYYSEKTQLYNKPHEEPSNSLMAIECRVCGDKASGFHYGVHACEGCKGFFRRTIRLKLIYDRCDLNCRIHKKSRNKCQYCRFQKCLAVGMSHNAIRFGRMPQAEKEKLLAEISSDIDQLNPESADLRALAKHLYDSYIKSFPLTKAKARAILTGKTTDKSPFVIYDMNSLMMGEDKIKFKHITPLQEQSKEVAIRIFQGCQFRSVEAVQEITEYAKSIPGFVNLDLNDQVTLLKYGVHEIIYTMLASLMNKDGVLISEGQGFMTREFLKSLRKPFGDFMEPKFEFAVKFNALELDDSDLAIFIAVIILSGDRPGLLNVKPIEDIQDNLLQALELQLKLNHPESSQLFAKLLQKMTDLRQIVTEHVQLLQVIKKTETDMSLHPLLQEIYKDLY
Sequence of Peroxisome proliferator-activated receptor delta (Homo sapiens) (Q03181 whole entry, looked up): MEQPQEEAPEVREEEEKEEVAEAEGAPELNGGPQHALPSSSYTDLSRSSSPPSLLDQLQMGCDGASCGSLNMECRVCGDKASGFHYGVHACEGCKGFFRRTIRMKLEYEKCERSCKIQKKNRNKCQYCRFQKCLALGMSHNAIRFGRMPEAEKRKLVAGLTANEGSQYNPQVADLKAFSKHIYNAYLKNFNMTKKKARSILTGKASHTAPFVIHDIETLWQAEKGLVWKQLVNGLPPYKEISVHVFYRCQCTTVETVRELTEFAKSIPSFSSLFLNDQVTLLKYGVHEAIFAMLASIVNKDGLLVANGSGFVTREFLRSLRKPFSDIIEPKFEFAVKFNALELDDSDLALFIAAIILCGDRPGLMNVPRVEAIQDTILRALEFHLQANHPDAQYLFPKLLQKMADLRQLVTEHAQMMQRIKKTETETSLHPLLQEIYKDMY

On to `CCCCCCCCCCCC(=O)OC`, for which the Potency entry in [1], in [2], in [3], in assay [7], in assay [8] and in [12] was “inactive” in each case. For the same compound, the result in assay [4], in assay [5], in assay [6], in [9], in assay [10] and in assay [11] was inactive. In addition, the outcome in assay [13], in assay [14], in [15], in assay [16], in [17] and in [18] was inactive. Moreover, the call in [19] was inactive.

On to `CC1(C)NC(=O)NC1=O`, for which the Potency result in assay [1], in assay [2], in assay [3], in [7], in assay [8] and in assay [12] was “inactive” each time. Further, the compound was called inactive in [4], in [5], in assay [6], in assay [9], in [10] and in assay [13]. Besides, the call in assay [15], in assay [17], in assay [18] and in assay [19] was inactive.

As for `CC(=O)Oc1ccc(C)cc1`, the Potency result in assay [1], in assay [2], in assay [3], in [7], in [8] and in assay [12] was “inactive” throughout. Further, the compound was classed as inactive in assay [4], in assay [5], in assay [6], in [9], in [10] and in assay [11]. Besides, the result in assay [13], in assay [20], in assay [15] and in assay [17] was inactive.

In the case of `CCOCC(=O)O`, the Potency entry in assay [1], in assay [2], in [3], in assay [7], in assay [8] and in [12] was “inactive” throughout. Besides, the compound was called inactive in assay [4], in [5], in [6], in [9], in [10] and in assay [11]. Moreover, the result in assay [13], in assay [20], in [17], in [18] and in [19] was inactive.

Take `CC(C)OP(=O)(CP(=O)(OC(C)C)OC(C)C)OC(C)C`: the Potency entry in assay [1], in assay [2], in assay [3], in assay [7], in assay [8] and in assay [12] was “inactive” throughout. Further, the result in assay [4], in assay [5], in assay [6], in assay [9], in assay [10] and in assay [11] was inactive. The call in [13], in assay [20], in assay [14], in assay [16], in assay [17] and in [18] was inactive. Also, in assay [19], the compound was classed as inactive.

Turning to `C=Cc1ccc(C)cc1`, the Potency result in assay [1], in assay [2], in assay [3], in assay [7], in assay [8] and in [12] was “inactive” throughout. The call in assay [4], in assay [5], in assay [6], in assay [9], in assay [10] and in assay [13] was inactive. For the same compound, the outcome in [15], in assay [17], in assay [18] and in [19] was inactive.

As to `CC1(C)OC[C@@H]2O[C@@]3(C(=O)O)OC(C)(C)O[C@H]3[C@@H]2O1`, the Potency result in assay [1], in [2], in assay [3], in assay [7] and in [8] was “inactive” in each case. For the same compound, the call in [4], in assay [5], in assay [6], in [9], in [13] and in [15] was inactive. Moreover, the outcome in [17], in assay [18] and in assay [19] was inactive.

On to `CC(C)(C#N)c1cc(Cn2cncn2)cc(C(C)(C)C#N)c1`, for which the Potency result in [1], in assay [2], in assay [3], in [7] and in assay [8] was “inactive” each time. Also, the result in assay [4], in [5], in assay [6], in assay [9], in assay [10] and in assay [11] was inactive. The compound was classed as inactive in [13], in [14], in assay [15], in [16], in assay [17] and in [18]. Also, in [19], the compound was classed as inactive.

With `Cc1ccc(C(C)C)c(O)c1`, the Potency result in assay [1] is “inactive and 61.1 µM (active)”; in assay [8] it was 61.1 µM (active) and inactive. Also, the Potency result in [2], in assay [3], in assay [7] and in assay [12] was “inactive” throughout. For the same compound, the result in assay [4], in [5], in [6], in assay [9], in assay [10] and in assay [13] was inactive. The compound was classed as inactive in [15], in assay [17], in [18] and in assay [19].
